Peg3 prom inh-1 = inhibitors of Peg3 promoter; HeLa PEG-Prom luciferase reporter, luminescence, overnight; inhibition, % at 20 µM; 1.7% of 360,000 active; AID 588405;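 active = inhibition of at least 50% at 20 µM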
Shn3 inh set2 = reduces Shn3 3'UTR luciferase signal in osteoblasts; 0.52% of 360,000 active; Clone20 osteoblast Shn3 3'UTR firefly luciferase, 24 h; inhibition, % at 12.5 µM; AID 588674;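 active = mean inhibition of at least 75% with every replicate also reaching 75%; inconclusive = mean inhibition at least 75% but some replicate below; inactive = mean inhibition below 75%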;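 note: 0% = median of neutral control wells and 100% = pilot-screen positive control compound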
TRPM1 prom inh = inhibitors of MITF-driven TRPM1 promoter in melanoma cells; SK-MEL-5 TRPM1 promoter luciferase, 24 h; inhibition, % at 12.5 µM; 0.83% of 330,000 active; AID 488899;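 active = mean inhibition across replicates of 60% or more, whatever share of single replicates reaches that level; inconclusive = some that reach 60%, reason not given; inactive = mean inhibition across replicates below 60%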
HIF-2a inh = HIF-2a inhibition; 786-0 RCC cells HIF-2a reporter, luciferase luminescence, overnight; inhibition, % at 18.8 µM; 0.72% of 360,000 active; AID 624352;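 active = inhibition of the luminescence signal of 40% or more relative to plate controls, in a single-dose primary screen at 18.75 µM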
KKLEB cytotox = counter-screen for CF NF-kB inhibitors: cytotoxicity; KKLEB CF airway cells viability, ATPlite luminescence, overnight; stronger effect = lower value; cells stimulated with P. aeruginosa culture filtrate; activity change (cytotoxicity), % at 5 µM; 0.36% of 360,000 active; AID 602141;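 active = corrected activity change at or below -50% at 5 µM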
CF NFkB inh = inhibitors of cystic fibrosis induced NF-kB; inhibition, % at 5 µM; 0.86% of 360,000 active; KKLEB NF-kB-GFP reporter, PAF-induced, GFP fluorescence overnight;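 active = at least 50% inhibition at 5 µM, scaled per plate between neutral and stimulator controls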;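 note: PAF is a Pseudomonas aeruginosa culture filtrate used as stimulus; plate controls were PAF-stimulated DMSO wells for no effect and unstimulated DMSO wells for full effect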
Peg3 prom inh-2 = confirmation of Peg3 promoter inhibitors | shares compounds with Peg3 prom inh-1 | HeLa PEG-Prom luciferase reporter, luminescence, overnight | inhibition, % at 20 µM | 84% of 1,300 active;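 active = at 20 µM dose, 40% or more inhibition averaged across four replicates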
An asterisk follows results filed as active; u = inconclusive; x = not tested or not shown. The list is not random: actives were taken first. Their share in the collection is about 2.8%.

SMILES	Peg3 prom inh-1	Shn3 inh set2	TRPM1 prom inh	HIF-2a inh	KKLEB cytotox	CF NFkB inh	Peg3 prom inh-2
CN(C)c1ccc(/C=C/c2ccc3c4ccccc4ccc3[n+]2-c2ccccc2)cc1	106*	93*	104*	96*	-10	-131	100*
Cc1ccc2cccc(OCC(=O)Nc3cccc(S(=O)(=O)N4CCCC4)c3)c2n1	64*	18	2	6	-18	2	64*
Cc1ccc(C(=O)N2CCN(c3ccc([N+](=O)[O-])c(NCc4cccnc4)c3)CC2)cc1	56*	16	-3	15	3	-14	48*
COc1cccc(CNC(=O)CCl)c1	-3	21	-7	11	-2	-16	x
O=c1[nH]c(SCc2ccccc2)nc2[nH]ncc12	-28	6	-8	-14	0	-3	x
CN1CCC2(CC1)N=C(c1ccc(F)cc1)C(=S)N2C(=O)c1ccc(C(C)(C)C)cc1	70*	9	14	-12	0	1	84*
Cc1ccc(N2CC(C(=O)Nc3nccs3)CC2=O)cc1Cl (stereo not drawn)	90*	-7	-14	-65	-32	45	94*
CCCCn1c(N)c(N(CC(C)C)C(=O)CCCc2nc3ccccc3c(=O)[nH]2)c(=O)[nH]c1=O	-12	-10	10	7	-14	-21	x
O=C(CN(Cc1ccc(Br)cc1)S(=O)(=O)c1ccccc1)NCc1cccnc1	1	-15	7	16	-14	14	x
COc1ccc(CCn2c(=N)c(C(=O)NC3CCCC3)cc3c(=O)n4cccc(C)c4nc32)cc1	99*	11	12	-10	-3	-19	64*
CC(C)[C@@H](NC(=O)C1CCC(CNC(=O)[C@H](Cc2ccccc2)NC(=O)OC(C)(C)C)CC1)C(=O)O (stereo partly drawn)	7	11	-2	-12	3	-9	x
COc1ccccc1N(CC(=O)N/N=C/c1c(O)ccc2ccccc12)S(C)(=O)=O	50*	73	48	22	-2	1	70*
CCOC(=O)Cc1csc(NS(=O)(=O)c2ccc(OC)cc2)n1	-3	-1	1	15	-7	23	x
Nc1nc2ccc(Cl)cc2cc1C(=O)NCCc1c[nH]c2ccccc12	x	x	x	4	x	x	x
Cc1cc(C)n(-c2nc(Nc3ccccc3)nc(-n3nc(C)cc3C)n2)n1	16	15	-3	-2	13	-9	x
C/C=C(\C)C(=O)NCCN1C2=NC[C@H](Cc3ccccc3)N2C[C@@H]1Cc1ccc(OC)cc1	-16	-3	-3	10	-1	-12	x
O=C(Cc1ccc(Cl)cc1)NCCc1c[nH]c2ccccc12	5	1	6	1	-5	14	x
Clc1ccccc1-c1cc2nc(NCc3ccco3)ccn2n1	-262	-79	x	-415	8	-20	x
Cc1cccc2c1N1C(=O)c3c(C(=O)O)cccc3C1CC2C (stereo not drawn)	5	-7	5	18	2	2	x
COc1ccc(-c2cc3nc4n(c(=O)c3s2)CCC4)cc1	59*	41	51	15	0	-33	32
O=C(N/N=C/c1sc(N2CCOCC2)nc1-c1ccccc1)c1cccc(S(=O)(=O)N2CCOCC2)c1	68*	84	65*	0	-9	-8	68*
Cc1cccc2c(SCC(N)=O)nc(-c3ccccc3)nc12	51*	5	0	10	0	-4	33
CC(C)(C)C1=C(C#N)C(c2cc3c(cc2Br)OCO3)C(C#N)=C(N)O1 (stereo not drawn)	2	-3	7	10	-3	6	x
CCOc1ccccc1-c1nc(CN2CCN(C(=O)c3ccco3)CC2)c(C)o1	-4	-11	12	12	8	6	x
COc1cccc(CCN2C(=O)CCC3=C2CCC3=O)c1	-7	-15	x	-6	-8	18	x
SMILES	Peg3 prom inh-1	Shn3 inh set2	TRPM1 prom inh	HIF-2a inh	KKLEB cytotox	CF NFkB inh	Peg3 prom inh-2
Cc1cc(C)c(S(=O)(=O)Nc2ccc3c(c2)CCC3)c(C)c1	51*	30	4	17	-1	25	41*
COc1cc(C(=O)Nc2ccc3oc(-c4cccnc4)nc3c2)cc(OC)c1OC	52*	14	-5	8	-11	6	43*
O=C(c1ccccc1)N(C(=O)c1ccccc1)c1ncnc2c1C(c1ccccc1)c1c(ccc3ccccc13)O2 (stereo not drawn)	78*	21	8	21	-4	56*	77*
Cc1cc(C)nc(NC(=O)c2c(F)c(F)c(F)c(C(=O)Nc3cc(C)cc(C)n3)c2F)c1	90*	-12	x	32	-29	12	72*
CN1CCN(c2ccc(-c3cccc(NC(=O)COc4ccc(Cl)cc4Cl)c3)nn2)CC1	54*	8	-21	-67	-58*	10	16
CC(C)CC1C(=O)N(Cc2cn(CCC3OCCO3)nn2)CCS(=O)(=O)N1Cc1ccc(-c2ccc(F)cc2)cc1 (stereo not drawn)	50*	11	x	1	2	14	55*
CCCc1ccc(-c2cc(C(=O)Nc3ccc([N+](=O)[O-])cn3)c3ccccc3n2)cc1	-124	-19	-27	-171	-14	-13	x
O=C1/C(=C/c2ccccc2Cl)SC(=S)N1CCCC(=O)N(CCO)c1ccccc1	67*	59	9	71*	2	13	91*
COc1ccc(CCNC(=O)c2cc3c(=O)n4ccccc4nc3n(C3CCCCC3)c2=N)cc1	88*	31	-7	7	-29	22	54*
CN(C)CC1CCC/C(=C\c2ccc(OC(=O)c3ccc(Cl)cc3)cc2)C1=O (stereo not drawn)	105*	46	92*	17	-8	-18	100*
CCOC(=O)COc1ccccc1/C=N/O	-103	-10	6	16	-4	1	x
COc1cccc(-c2sc3ccc(OC)cc3c2-c2ccc(OCCN(C)C)cc2)c1	100*	-4	19	-5	-20	38	71*
CC1=NN(c2cccc(C(=O)O)c2)C(=O)/C1=C\C=C/c1ccccc1	78*	60	x	59*	-15	64*	52*
CCOc1cc(CNCCO)cc(Br)c1OCc1ccccc1Cl	106*	53	47	8	-6	13	74*
Cc1cccc(N2CCN(C(=O)C3CCN(c4ncnc5c4nc4n5CCCCC4)CC3)CC2)c1C	52*	68	50	6	6	-14	58*
N#CC1=C(N)C(C#N)(C#N)[C@H](c2cccnc2)[C@H]2CN(C(=O)OCc3ccccc3)CC=C12	-2	-18	9	11	-10	14	x
CCCC1=Nc2cc(C(=O)NCCCOC(C)C)ccc2Sc2ccccc21	16	34	36	25	1	20	x
COc1ccc(-n2c(O)c(/C=N/Nc3nc(C)cc(C)n3)c3ccccc3c2=O)cc1OC	56*	91*	40	23	-5	20	45*
COC(=O)[C@@H](c1ccccc1)N(C)S(=O)(=O)c1cccc(S(=O)(=O)N(C)[C@@H](C(=O)OC)c2ccccc2)c1	14	74	19	12	-1	11	x

From PubChem BioAssay
